The source of these data is ChEMBL document CHEMBL3988442, “University of Dundee, Small-Polar-MMV Screening Library” (2021).

The assay addresses AMP-activated protein kinase, AMPK (Homo sapiens) (UniProt P54646+O43741+P54619+Q9UGJ0+Q9Y478+Q13131+Q9UGI9). In words: AMP-dependent Kinase enzyme assay. An in vitro enzyme assay that detects ADP turnover that is directly proportional to AMPK activity. This uses naive AMPK that is activated during the assay with MK-8722. The assay is classed as functional. Details: scale not given: direction of the effect not stated beside the values. Particulars: 30 µM.
For `Cc1ccc(-c2nnn(CCN3C(=O)CCC3=O)n2)cc1`, the Percent Effect is -8.21%. With `COc1ccc(CCC(C)Nc2cccc(SC)c2)cc1` (stereo not given) the figure was -6.2%; with `CCc1cc(N2CCC(NCCc3ccccc3F)CC2)nc(C)n1`, 1.26%; with `COc1cc2ncn(Cc3ncc[nH]3)c(=O)c2cc1OC`, -1.8%. With `CN(Cc1noc(-c2ccccc2)n1)C(=O)CSc1nnc(N)s1`, the Percent Effect turned out to be 1.22%. With `Cc1c(Br)cccc1C(=O)Nc1cc(C(N)=O)n(C)c1` the figure was 3.87%; with `CC(C)(C)c1nc(CC(=O)Nc2cnccc2O)cs1`, -0.224%. Consider `CN(CCc1ccccn1)C(=O)Cn1cc(-c2ccccc2)nn1`, for which the Percent Effect was -0.117%.

For `O=C1CCC2(CCNCC2)CN1Cc1nncn1CCc1ccccc1`, the Percent Effect was 14.9%. With `Cc1cc(C(=O)Nc2ccc(OCCN3CCN(C)CC3)cc2)[nH]n1` the figure was 14.7%; with `Cc1cccc(C(C)C)c1NC(=O)CN(C)C(C)c1nccs1` (stereo not given), -7.09%; with `COc1ccc2c(c1)OCC(Cc1cc(C(=O)N3CCCC3)ccn1)C2` (stereo not given), 0.531%.

For `O=C(Cn1ccc2ncccc2c1=O)N1CCCCC1`, the Percent Effect is -2.48%. With `CN(Cc1ccc2c(c1)OCO2)Cc1cscn1` the figure was -5.54%; with `CC(C)c1cc(C2CCN(C(=O)Cn3nc4ccccc4n3)CC2)[nH]n1`, 13.1%; with `COC(=O)c1ccc(Cn2cccc(C(F)(F)F)c2=O)c(OC)c1`, 6.82%. For `Cc1nc(CNCc2ccc(OC34CCCN(CC3)C4)cc2)n[nH]1` (stereo not given) the value was -5.44%. For `CCNc1ncc(CN2CCOC(Cc3cccc(OC)c3)C2)cn1` (stereo not given) the value was 0.956%; for `NC(=O)CN1CCC(c2noc3cc(F)ccc23)CC1`, 12.7%. Turning to `COc1ccnc(CNc2nc(C)nc3ccsc23)c1`, the Percent Effect is -0.808%. With `O=C(c1coc(-c2ccccc2)n1)N1CCCC1`, the Percent Effect stood at 5.08%. For `Cc1cc(C2CCCN(CC(=O)N3CCc4ccccc43)C2)n[nH]1` (stereo not given) the value was -5.04%. Take `Cc1noc(C(C)N2CCC(c3nc4ccccc4[nH]3)CC2)n1` (stereo not given): the Percent Effect was found to be 1.83%. For `O=C(OCC1CCCN1)c1cccc(NC(=O)c2ccco2)c1` (stereo not given) the value was -4.3%; for `CCN(Cc1cn(CC2CCNCC2)nn1)CC1CCCO1` (stereo not given), 4.72%; for `CCN(CC)C1CCN(C(=O)Nc2cc(F)c(OC)c(F)c2)C1` (stereo not given), -3.29%.

For the compound `CNCc1cn(C2CCN(C(=O)NCc3ccco3)CC2)nn1`, the Percent Effect stood at 0.812%.

With `CC(C)(C)NC(=O)CNc1ncc(Br)cn1`, the Percent Effect came out at 7.93%. For `c1c[nH]c(-c2cn(CCSc3cnn[nH]3)nn2)n1` the value was -8.05%. For `Cc1ccnc2c1NC(=O)CN2C(=O)CCc1cccs1` the value was -0.535%; for `CCCOC1CCCN(c2ncnc3c2CCN(C(=O)C2CC2)C3)C1` (stereo not given), 3.46%; for `Cc1cc(C(=O)NCCC2CCN(C)CC2)ccc1N(C)S(C)(=O)=O`, 6.31%.

Regarding `O=S(=O)(NCC1(c2cccs2)CCOCC1)c1cccnc1`, the Percent Effect is -2.3%. For `COc1ccc(C2CN(c3ncccn3)CCN2C(C)=O)cc1` (stereo not given), the Percent Effect came to 21.2%. With `Cc1ccc(F)c2c1N(C(=O)c1ccc(S(C)(=O)=O)cc1)CCC2` the figure was 0.782%; with `CC1(c2nccs2)CCN(C(=O)CCN2CCOCC2)CC1`, 10.7%. For `CCc1nnc2n1CCN(C(=O)C(C)Oc1cccc(C#N)c1)C2` (stereo not given) the value was 5.56%; for `CNS(=O)(=O)CC(=O)NCc1cc2c(s1)CCC(C)(C)C2`, -1.02%; for `CN(Cc1ccncc1)c1cncc(Br)c1`, 3.2%. With `COC(=O)C(NC(=O)c1ccc(C)cc1C)c1cccnc1` (stereo not given) the figure was 2.32%.
